Screens deposited in PubChem BioAssay by National Center for Advancing Translational Sciences (NCATS).
HCMV antiviral: blocks human cytomegalovirus replication | hit rate 4.5% among 410,000 | activity change, negative = inhibition, % at 57.5 µM | HFF cells, HCMV-luciferase reporter, 72 h; stronger effect = lower value; in the data active means activity change below about -60%; inconclusive means no clear call, values can overlap the other calls; inactive means above about -39%
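Luciferase read-out from HCMV-luciferase-infected HFFs (MOI 1 PFU/cell) 72 h post infection at 37C; compounds added after 16 h cell attachment; activity normalized between buffer-only basal and Salinomycin (10uM) inhibitor controls.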
Marburg entry inh: Marburg virus entry inhibition; Marburg virus pseudotyped entry inhibition, cell reporter; hit rate 1.8% among 300,000; Potency, µM (highest dose often 37.8 µM), without a hit: at the top dose activity change, negative = inhibition, actives largely listed as inhibitors; AID 540276; calls by dose curve; tested in HEK293 cells; further: potency means the concentration at half of the fitted maximal effect
VACV mCherry inh: vaccinia inhibition (mCherry reporter); Vaccinia virus mCherry reporter infection, fluorescence; AID 720579; hit rate 0.63% among 310,000; Potency, µM (doses to about 36.5 µM), for the others: top-dose activity change, negative = inhibition, actives largely listed as inhibitors; calls by dose curve; tested in A549 cells; further: potency means the concentration at half of the fitted maximal effect; nearly all actives have a fitted effect of over 35% in size
Vaccinia Venus: inhibitors of vaccinia virus (Venus reporter); Vaccinia virus Venus reporter expression, fluorescence; hit rate 0.46% among 330,000; Potency, µM (titrated, usually from 36.5 µM), for inactives: top-dose activity change, negative = inhibition, most hits filed as inhibitors; calls by dose curve; tested in A549 cells; further: potency means the concentration at half of the fitted maximal effect; nearly all actives have a fitted effect of over 30% in size
LASV entry inh: inhibitors of Lassa virus binding or cell entry; Lassa virus pseudotype entry inhibition, cell reporter; hit rate 1.2% among 300,000; AID 540256; Potency, µM (series often up to 37.9 µM), for the others: at the highest dose activity change, negative = inhibition, actives largely listed as inhibitors; calls by dose curve; tested in HEK293 cells; further: potency means the concentration at half of the fitted maximal effect; nearly all actives have a fitted effect of over 50% in size
HCV inhibitor: blocks hepatitis C virus; Huh7.5.1 HCVcc-Cre infection, luciferase reporter, 44 h; hit rate 3.4% among 340,000; AID 651820; Potency, µM (doses to about 41.8 µM), for inactives: at the top dose activity change, negative = inhibition, actives largely listed as inhibitors; active means well fitted inhibition curve with a large enough effect; inconclusive means small, poorly fitted or top-dose-only effect, or another doubt; inactive means no such curve, though single readings can be large or run the other way; further: potency means the concentration at half of the fitted maximal effect
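Reporter virus HCVcc-Cre (~0.5 moi) infects cells exposed to compound; seeding density 1,000 cells/well with 4 h settling beforehand. Luminescence, 15 sec read, taken 44 h post-infection following a 15 min RT substrate incubation.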
* marks the source's active call; other numbers are inactive results; i = inactive; ? = inconclusive; · = not tested or not shown; [ ] = dose if it differs, or a comment. Hits are enriched below; roughly 7.8% of the tested compounds scored in any of these assays. On the % scale 0 is the no-effect control and ±100 the full control effect.

SMILES	HCMV antiviral	Marburg entry inh	VACV mCherry inh	Vaccinia Venus	LASV entry inh	HCV inhibitor
CC(=O)c1c2c3c(c(Br)ccc3n(C)c1=O)C(=O)c1ccccc1-2	?	0%[46.1 µM]	i	5%	-17%	-6%
Cc1ccc(-c2nnc(-c3ccccc3)c(N3CCOCC3)n2)cc1	-3	?	·	·	-22%	11µM*
COc1ccc2nc(NC(=O)CSC3=NCCS3)sc2c1	-28	?	-8%[1.46 µM]	?	-1%	?
Cc1ccc(C(=O)c2c(N)c(-c3nc(-c4ccc5c(c4)OCO5)cs3)c3ccccn23)cc1C	-2	15%[46.1 µM]	1%	5%	-11%[46.1 µM]	·
CCN(CC)CCCN1CC(O)=C(c2nc3ccccc3s2)C1=N	77	?	·	-20%	?	11µM*
Cc1ccc(S(=O)(=O)c2cc3c(=O)n4ccccc4nc3n(C3CCCC3)c2=N)cc1	8	0%[46.1 µM]	-14%	-17%	24%[46.1 µM]	5µM*
O=C(CSc1nccn1Cc1ccc(Cl)cc1)Nc1ccc2c(c1)OCCO2	7	·	i	-10%	-11%[46.1 µM]	·
COc1ccc(NC(=S)N(CCCN2CCCC2)Cc2cccn2Cc2ccc(Cl)cc2)cc1Cl	-79*	·	·	·	·	?
O=C(N/N=C(\Cc1ncc[nH]1)c1ccccc1)c1ccncc1	-91*	?	10µM*	?	?	?
CCCCOc1ccc(CNC(=O)c2ccc(NC(=O)N3CCSc4ncccc43)cc2)cc1	?	·	-3%	-21%	-29%[46.1 µM]	·
O=C(Nc1cccc2ncccc12)c1ccc(F)cc1	-64*	-5%	-14%	-3%	8%	0%
Cc1nc2ccccc2c2oc(C(=O)NCc3ccccn3)cc12	?	-19%	·	·	-10%	?
CCN(CC)CCN(C)C(=O)c1ccc(-c2ccccc2)nc1N(C)C	·	·	-7%	-7%	·	·
Cc1cccc(N2CCN(C(=O)c3cn4ccccc4n3)CC2C)c1 (stereo not drawn)	-62*	?	-2%	-15%	-5%[46.1 µM]	-10%
CCC(C)S(=O)(=O)c1oc(-c2ccc(F)cc2)nc1S(=O)(=O)c1ccc(F)cc1 (stereo not drawn)	-100*	?	i	-27%	?	·
CCN(CC)c1cc(C)nc2nc(-c3ccc(C)cc3)nn12	-4	-3%[46.1 µM]	-29%	6%	23%[46.1 µM]	·
O=C(CSc1nnc(COc2cccc3cccnc23)o1)c1ccc(F)cc1	-17	-24%	i	-13%	?	10µM*
C(=C\CSc1nnnn1-c1ccccc1)/CSc1nnnn1-c1ccccc1	5	8%	·	·	-7%	?
CCOc1ccc(CCNC(=O)CCc2c(C)nc3cc(-c4ccccc4OC)nn3c2C)cc1	-24	?	-5%[7.34 µM]	-7%[7.34 µM]	?	·
Nc1c(N(CCC2=CCCCC2)C(=O)COc2ccc(F)cc2Cl)c(=O)[nH]c(=O)n1Cc1ccccc1	-98*	·	·	·	·	?
Cc1nn2c(Nc3ccc(F)cc3)c3c(nc2c1-c1ccccc1)CCC3	-36	-1%	-15%	-7%	-3%	20%
CCNc1ccc(S(=O)(=O)N(C)C)cc1NCC(=O)Nc1ccc(F)c(Cl)c1	-75*	?	-16%	-21%	?	?
COc1cc(C(=O)n2nc(-c3ccco3)nc2NCc2ccc(Cl)cc2)cc(OC)c1OC	28	?	-15%	-17%	?	·
Cn1ncc2c(Nc3cccc(F)c3)ncnc21	6	·	i	-9%	-2%[46.1 µM]	·
CCN(CC)S(=O)(=O)c1ccc(NC(=O)c2ccccc2N(C)S(C)(=O)=O)cc1	-13	0%	·	·	-9%	6%
SMILES	HCMV antiviral	Marburg entry inh	VACV mCherry inh	Vaccinia Venus	LASV entry inh	HCV inhibitor
CCCc1ccc(-c2ccc(C(=O)O)cc2)nc1	42	?	-8%	-3%	12µM*	21%
CCc1cccc(NC(=O)c2coc(=O)c3ccccc23)c1	1	?	-8%	-11%	-26%[46.1 µM]	·
COc1ccc(C2C(C#N)=C(N)N(c3sc4c(c3C#N)CCCC4)C3=C2C(=O)CC(C)(C)C3)cc1OC (stereo not drawn)	-3	?	·	·	?	?
c1ccc2cc(CC3=NCCN3)ccc2c1	8	?	·	-3%	-1%	5%
COc1ccc(CCNC(=O)c2ccc(N3CCCC3=O)cc2)cc1OC	22	8%	i	-10%	-1%	0%
CCN(CC)S(=O)(=O)c1cccc(-n2c(O)c(C=Nc3ccccc3C(=O)O)c3ccccc3c2=O)c1	-79*	·	?	-21%	·	?
COc1ccc(N2CCN(CCCn3c(=S)[nH]c4ncccc4c3=O)CC2)cc1	?	4.1µM*	·	·	?	-5%
COc1cc(Cl)c(NC(=O)c2cc(S(=O)(=O)N3CCOCC3)cn2C)c(OC)c1	14	·	-2%	-1%	-1%[46.1 µM]	·
Cc1ccc(CSc2nc(-c3ccc(C(C)(C)C)cc3)nc3cc(=O)[nH]n23)cc1	-105*	·	-20%	-14%	12%[46.1 µM]	·
O=C(COC(=O)c1ccc(O)cc1O)NC12CC3CC(CC(C3)C1)C2	7	·	·	·	·	13µM*
COc1ccc(COC(=O)NN=C2C[C@@H](O)[C@@H](O)[C@@H]3[C@H]4C(=O)N([C@@H](C)c5ccccc5)C(=O)[C@@H]4CC[C@H]23)cc1	·	-1%[14.2 µM]	·	·	?	·
CCOC(=O)CSc1cccc2cccnc12	-87*	?	·	?	8%	6.3µM*
CCN1C(=O)[C@H]2[C@H]3[C@H](O)[C@H](O)C/C(=N\OC[C@H]4O[C@H](c5ccccc5)C=C[C@@H]4Oc4ccc(OC)cc4)[C@@H]3CC[C@H]2C1=O	·	-28%[14.2 µM]	·	·	·	·
COc1ccccc1N(C)S(=O)(=O)c1ccc(C(=O)N(C)Cc2ccc(Cl)s2)cc1	-22	?	?	-25%	11µM*	?
Cc1n[nH]c(C)c1S(=O)(=O)N(CC(=O)Nc1ccc(C(F)(F)F)cc1)c1ccc(C(C)C)cc1	-96*	?	?	?	-6%[46.1 µM]	·
O=C(Nc1cccnc1)c1ccccc1-c1ccccc1	-60*	·	·	·	·	-6%
Cc1ccc(NS(=O)(=O)c2cc(C(=O)NCCSc3ccc(C)cc3)ccc2C)cc1	-98*	?	?	?	?	?
COc1ccc(CN(C(=O)c2snc(C(N)=O)c2N)C(C)C(=O)NCc2ccc(F)cc2)cc1 (stereo not drawn)	-12	2%[46.1 µM]	-14%	-18%	·	?
O=C(/C=C/c1ccc(Cl)cc1)NCc1ccco1	-64*	?	?	?	6.5µM*	1%
Cc1ccc2cc(CN(C(=O)c3ccc4c(c3)OCO4)C3CC3)c(N(C)C)nc2c1	·	·	-8%	13%	·	·
CC(=O)Nc1ccc(SCC(=O)c2cc(C)n(Cc3cccs3)c2C)cc1	-77*	?	-12%	-8%	?	-12%
CCN(CC)c1nc2ccccc2nc1C(C#N)C(=O)NCCCOC (stereo not drawn)	0	-1%	·	-20%	-23%	7.1µM*
COc1ccc(C#Cc2c(-c3ccccc3)n(C)c3ccccc23)cc1	0	·	-16%	-22%	·	?
Cc1cc(C(=O)NCc2ccccc2Cl)c2c(C)nn(-c3ccccc3)c2n1	-3	·	-4%	-5%	28%[46.1 µM]	·
Cc1cc2c(C(C)C)c(O)c(O)c(C=O)c2c(O)c1-c1c(C)cc2c(C(C)C)c(O)c(O)c(C=O)c2c1O	·	10µM*	4.5µM*	4µM*	7.1µM*	?
Cc1noc(/C=C/c2cccs2)c1S(=O)(=O)N1CCC(C(=O)Nc2ccc(F)c(Cl)c2)CC1	-73*	14%[46.1 µM]	-19%	-22%	-21%[46.1 µM]	·
